# Measurements published in ChEMBL document CHEMBL3988442, “University of Dundee, Small-Polar-MMV Screening Library” (2021).
# Target: T1, Methionyl-tRNA synthetase, putative (Leishmania donovani (strain BPK282A1)) (UniProt E9BF75)
# T1 sequence (whole entry): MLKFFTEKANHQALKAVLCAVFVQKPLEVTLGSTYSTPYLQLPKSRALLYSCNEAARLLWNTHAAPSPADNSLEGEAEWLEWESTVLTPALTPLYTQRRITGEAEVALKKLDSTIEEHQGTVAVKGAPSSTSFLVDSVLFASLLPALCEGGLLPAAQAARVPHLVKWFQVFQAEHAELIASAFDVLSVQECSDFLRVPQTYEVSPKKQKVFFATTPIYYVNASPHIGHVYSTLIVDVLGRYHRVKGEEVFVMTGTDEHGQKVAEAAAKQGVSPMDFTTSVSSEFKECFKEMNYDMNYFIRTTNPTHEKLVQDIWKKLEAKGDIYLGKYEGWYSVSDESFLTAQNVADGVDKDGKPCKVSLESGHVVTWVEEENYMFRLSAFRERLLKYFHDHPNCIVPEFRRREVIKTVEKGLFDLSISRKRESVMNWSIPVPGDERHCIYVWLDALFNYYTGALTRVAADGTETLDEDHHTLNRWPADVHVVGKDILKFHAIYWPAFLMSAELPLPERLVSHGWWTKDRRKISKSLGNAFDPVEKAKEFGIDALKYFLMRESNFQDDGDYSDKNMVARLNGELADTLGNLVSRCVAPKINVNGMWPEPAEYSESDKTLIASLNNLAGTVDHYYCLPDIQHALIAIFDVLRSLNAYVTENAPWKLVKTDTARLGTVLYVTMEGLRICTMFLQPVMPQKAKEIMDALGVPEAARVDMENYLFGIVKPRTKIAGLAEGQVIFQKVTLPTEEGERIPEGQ
# Test: Leishmania donovani Methionine tRNA synthetase (LdMetRS):v7. Dose response assay
# Assay type: functional
# Set-up: conc 80 nM, time 150 minutes
structure (smiles),measurement,setting,value
CC(C)C[C@H](N)COc1ccccc1C(=O)c1ccccc1,PXC50,MAX_EFFECT 1.863354037,< 4
same,PXC50,MAX_EFFECT -0.213219616,< 4
Cc1cc(C(F)(F)F)nc(NCCc2ccccc2)n1,PXC50,MAX_EFFECT 6.557377049,< 4
same,PXC50,MAX_EFFECT 10.16042781,< 4
CC(C)C[C@H](N)COc1ccc(Cl)cc1-c1ccno1,PXC50,MAX_EFFECT 6.832298137,< 4
same,PXC50,MAX_EFFECT 8.742004264,< 4
Cc1nc(N2CCc3ccccc3C2)c2c3c(sc2n1)CCC3,PXC50,"BOTTOM 1.539204696, HILLSLOPE 1.85727021, MAX_EFFECT 61.30653266, TOP 67.5568533",4.58
same,PXC50,"BOTTOM -2.995522408, HILLSLOPE 1.216214635, MAX_EFFECT 78.37837838, TOP 108.7860492",4.36
O=C1CN(c2nc(-c3cccnc3)nc3sc4c(c23)CCCC4)CCN1,PXC50,MAX_EFFECT 24.0,< 4
same,PXC50,MAX_EFFECT 26.98412698,< 4
O=c1cc(NCCCNC2CCOc3c(I)cc(Cl)cc32)[nH]c2ccccc12 (stereo not given),PXC50,"BOTTOM 0.0, HILLSLOPE 1.492515979, MAX_EFFECT 100.0, TOP 105.2364851",5.24
same,PXC50,"BOTTOM 6.728264836, HILLSLOPE 2.160741468, MAX_EFFECT 100.4651163, TOP 100.3878671",5.22
Oc1c(Cl)cc(Cl)cc1CNc1nccs1,PXC50,MAX_EFFECT 15.39923954,< 3
same,PXC50,MAX_EFFECT 20.51835853,< 3
O=C(NCC1(O)CCC(F)(F)CC1)c1cc(=O)c2cc(F)cc(O)c2o1,PXC50,MAX_EFFECT 4.030710173,< 4
same,PXC50,MAX_EFFECT 10.04784689,< 4
Cc1nc(N2CCNC(=O)CC2C)c2c(-c3ccccc3)csc2n1 (stereo not given),PXC50,MAX_EFFECT 10.43256997,< 4
same,PXC50,MAX_EFFECT 12.34256927,< 4
Cc1noc(CCNC(=O)c2ccc3ccc(N4CCN(S(C)(=O)=O)CC4)n3c2)n1,PXC50,"BOTTOM 5.724020306, HILLSLOPE 2.592848239, MAX_EFFECT 58.13528336, TOP 58.43223286",4.74
same,PXC50,"BOTTOM -1.848364429, HILLSLOPE 1.849781613, MAX_EFFECT 52.63157895, TOP 54.86189083",4.91
FC(F)(F)c1nc(N2CCCCCC2)nc2c1CCCCC2,PXC50,MAX_EFFECT 4.325699746,< 4
same,PXC50,MAX_EFFECT 5.793450882,< 4
Cc1ccc(-c2cc(C(F)(F)F)nc(NCCCN(C)C)n2)cc1,PXC50,MAX_EFFECT 7.446808511,< 4
same,PXC50,MAX_EFFECT 8.808290155,< 4
NC(=O)c1ccc(Cl)cc1Cl,PXC50,MAX_EFFECT 4.967602592,< 3
same,PXC50,MAX_EFFECT 16.92015209,< 3
CC(C)C[C@H](N)COc1ccccc1-c1ccccc1,PXC50,MAX_EFFECT 19.82942431,< 4
same,PXC50,MAX_EFFECT 21.32505176,< 4
O=C1CC[C@@H](COc2cccc(F)c2Oc2ccc(Cl)cc2)N1,PXC50,MAX_EFFECT 7.462686567,< 4
same,PXC50,MAX_EFFECT 9.316770186,< 4
Nc1noc2ccc(-c3cnc4ccc(NCC5CC5)nn34)cc12,PXC50,MAX_EFFECT 32.56997455,< 4
same,PXC50,MAX_EFFECT 37.71929825,< 4
Cc1sc2nc(CCN)nc(N(C)CCCC3CCCO3)c2c1C (stereo not given),PXC50,MAX_EFFECT 15.90909091,< 4
same,PXC50,MAX_EFFECT 18.36734694,< 4
CCc1nc(N2CCCC2C(=O)O)c2c3c(sc2n1)CCC3 (stereo not given),PXC50,MAX_EFFECT 9.836065574,< 4
same,PXC50,MAX_EFFECT 11.76470588,< 4
Cc1nc(NCCCC(=O)O)c2c3c(sc2n1)CCCC3,PXC50,MAX_EFFECT 9.823677582,< 4
same,PXC50,MAX_EFFECT 10.43256997,< 4
CCN1CCN(c2nc(-c3cccc(OC)c3)cc(C(F)(F)F)n2)CC1,PXC50,MAX_EFFECT 17.85714286,< 4
same,PXC50,MAX_EFFECT 18.43434343,< 4
Nc1noc2ccc(-c3cnc4ccc(NCC5CCCO5)nn34)cc12 (stereo not given),PXC50,MAX_EFFECT 19.33842239,< 4
same,PXC50,MAX_EFFECT 25.0,< 4
Cc1nc(N[C@@H](C)C(=O)O)c2c3c(sc2n1)CCCC3,PXC50,MAX_EFFECT 7.446808511,< 4
same,PXC50,MAX_EFFECT 9.32642487,< 4
CCc1nc(-n2nc(C)cc2N)c2c3c(sc2n1)CCCC3,PXC50,MAX_EFFECT 9.836065574,< 4
same,PXC50,MAX_EFFECT 10.69518717,< 4
CN1CCN(c2ccc3ccc(C(=O)N4CCCCO4)cn23)CC1,PXC50,MAX_EFFECT 12.20657277,< 4
same,PXC50,MAX_EFFECT 19.44444444,< 4
CC(C)C[C@@H](COc1cccc(F)c1Oc1ccc(Cl)cc1)NS(C)(=O)=O,PXC50,MAX_EFFECT 6.609808102,< 4
same,PXC50,MAX_EFFECT 8.902691511,< 4
CC(C)C[C@H](N)CNc1cccnc1Oc1ccc(Cl)cc1,PXC50,MAX_EFFECT 7.660455487,< 4
same,PXC50,MAX_EFFECT 9.168443497,< 4
Cc1nc(N2CCC(C(O)CC(C)C)CC2)c2ccsc2n1 (stereo not given),PXC50,MAX_EFFECT 3.626943005,< 4
same,PXC50,MAX_EFFECT 4.255319149,< 4
CS(=O)(=O)N1CCN(c2ccc3ccc(C(=O)NCC4CCCO4)cn23)CC1 (stereo not given),PXC50,"BOTTOM -3.857720999, HILLSLOPE 1.705839216, MAX_EFFECT 57.40402194, TOP 63.01150798",4.63
same,PXC50,"BOTTOM -4.829130924, HILLSLOPE 1.927262902, MAX_EFFECT 52.15311005, TOP 54.22060795",4.86
Cc1nc(N2CCCC(N)CC2)c2ccsc2n1 (stereo not given),PXC50,MAX_EFFECT 0.0,< 4
same,PXC50,MAX_EFFECT 3.10880829,< 4
CCOC(=O)N1CCN(c2nc(-n3nc(C)cc3C)nc3sc4c(c23)CCCC4)CC1,PXC50,MAX_EFFECT 10.41666667,< 4
same,PXC50,MAX_EFFECT 12.71929825,< 4
